Test results taken from PubChem BioAssay AID651965 (National Center for Advancing Translational Sciences (NCATS), 2013).
Hit rate of the full screen: of about 340,000 compounds, about 6,400 (1.9%) were called active. Inconclusive results (about 4%) are left out. The list comes from a sample in which actives are over-represented; it also holds similar structures and randomly drawn compounds. Values without a mark were called inactive. Calls follow the shape of the dose curve; as a rule, active = well fitted falling curve with a large enough effect; inconclusive = small, poorly fitted or top-dose-only effect; inactive = no such curve, though single readings can be large or run the other way.

The compounds below were run against ATP-dependent Clp protease proteolytic subunit (Bacillus subtilis (strain 168)) (UniProt P80244) (assay: qHTS Assay for Activators of ClpP). Settings: purified B. subtilis ClpP, FRET peptide cleavage, 20 min; series mostly up to 57.5 µM; activity change, negative = active: at the top concentration.
Text: The Clp protease proteolytic subunit (ClpP) is the core unit of the Clp complex belonging to the peptidase family S14 that hydrolyzes protein into small peptides in the presence of ATP and magnesium. It is ubiquitously expressed and is the major protease in bacteria. […] Unlike common antibiotics that simply interfere with the essential enzyme activity, ADEP binding activates the ClpP core in the absence of the regulatory Clp-ATPases leading to uncontrolled proteolysis and eventually cell death. Activators binding to the docking site on ClpP can also block formation of the ClpXP and ClpA/C-P holoenzyme complexes interfering with the normal biological functions of ClpP and thus have the potential to become new anti-microbials.
To identify activators of ClpP, a FRET based quenching reversal assay was developed using a purified B. subtilis ClpP and a decapeptide substrate (FRET-FV). The FRET-FV is tagged with a fluorescent molecule amino benzoic acid (donor) at the N-terminus and a nitrotyrosine quencher (acceptor) at the C-terminus. FRET-FV cleaves upon activation of ClpP with ADEP treatement and reverses the quenching effect of the nitrotyrosine causing an increase in fluorescence emission signal at 430nm. This assay was used to screen the Molecular Libraries Small Molecule Repository (MLSMR).
NIH Molecular Libraries Probe Production Centers Network [MLPCN]
NIH Chemical Genomics Center [NCGC]
Assay Submitter (PI): Michael Maurizi, National Cancer Institute
Two and a half microL/well of purified enzyme solution (final concentrations 10 microg/mL B. subtilis ClpP in 100 mM Tris/HCl pH8, 100 mM KCl, 0.05% low protease BSA, 2.5% glycerol, 0.01% Tween-20 buffer) was dispensed into 1536-well assay plates (Greiner, black solid, medium-binding plates) with Aurora Discovery BioRAPTR Flying Reagent Dispenser (FRD, Beckton-Dickenson). Compound solution (23 nL) was transferred to the assay plate using Kalypsys pin tool equipped with a 1536-pin tool. […] FRET signals at time 0 and after 20 min room temperature incubation were obtained using the PerkinElmer Envision plate reader with 320nm excitation and 430nm emission filters. Delta FRET value (Time 20 - Time 0) was calculated and normalized to the delta FRET value of positive control ADEP (5.8 microM final concentration) and negative control DMSO and no enzyme wells.
Also: the source files actives as falling curves though it sought activators and does not explain the sign; nearly all actives have a fitted effect of over 65% in size.
Potency is read from the fitted curve at half-maximal effect.

Chain of ATP-dependent Clp protease proteolytic subunit (Bacillus subtilis (strain 168)) (P80244 whole entry, looked up): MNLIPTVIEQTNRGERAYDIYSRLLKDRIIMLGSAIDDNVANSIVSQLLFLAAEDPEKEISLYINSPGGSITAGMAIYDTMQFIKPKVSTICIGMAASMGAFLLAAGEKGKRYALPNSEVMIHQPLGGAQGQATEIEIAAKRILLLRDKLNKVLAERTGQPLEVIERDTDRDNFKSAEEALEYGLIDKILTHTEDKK

Row | Structure (SMILES) | activity change, negative = active | Potency
1 | Cc1cccc(CN2Cc3cccc4c3[C@H](C=CC4)CC2=S)c1 | -3.52% | 
2 | CCOC(=O)N1CCC(NC(=O)CCc2cn(C)c3ccccc23)CC1 | -26.7% | 
3 | Cc1ccc(Cn2ccc(NC(=O)C3C4CCC(C4)C3C(=O)O)n2)cc1 (centres undefined) | -28.6% | 
4 | CCOCCCNC(=O)c1cn(CC)c2ccc(S(=O)(=O)N3CCc4ccccc4C3)cc2c1=O | -0.751% | 
5 | CCc1ccc2[nH]c(=O)c(Cc3ccccc3)c(O)c2c1 | 3.85% | 
6 | CCN(CC)S(=O)(=O)c1ccc(NC(=O)CN(c2cccc(F)c2)S(C)(=O)=O)cc1 | -3.47% | 
7 | COCc1cccc(-c2csc(C(O)c3ccc(F)cc3)n2)c1 (centres undefined) | -7.81% | 
8 | CC(C)OC(=O)CC(=O)CC(O)c1cccc([N+](=O)[O-])c1 (centres undefined) | 1.54% | 
9 | Cc1ccc(S(=O)(=O)NNC(=O)Nc2cccc3ccccc23)cc1 |  | 14.1 µM (active)
10 | Cc1ccc(S(=O)(=O)N2CCN(c3ccccc3)CC2)cc1C |  | 17.8 µM (active)
11 | Cc1ccccc1S(=O)(=O)N1[C@@H](c2cccc(Cl)c2)C(C(=O)OC(C)(C)C)=CC[C@H]1c1ccc(Cl)cc1 | -4.28% | 
12 | OC(CBr)CN1CCCCC1 (centres undefined) | 0.573% | 
13 | COCCNc1nc(-n2nc(C)cc2C)nc2sc3c(c12)CCCC3 |  | 28.2 µM (active)
14 | O=C(Cn1c(=O)n(Cc2ccccc2)c(=O)c2sc3ccccc3c21)Nc1ccccc1F |  | 28.2 µM (active)
15 | COc1ccc(NC(=O)C2(C)Cc3c(-c4ccc(C(N)=O)cc4)ccnc3O2)cc1 (centres undefined) | -2.25% | 
16 | O=C(Nc1cccc(NC(=O)N2CCN(c3ccccc3)CC2)c1)N1CCN(c2ccccc2)CC1 | -1.46% | 
17 | CC(=O)Nc1cccc(Nc2ccc(C#N)cc2)c1 | -22.8% | 
18 | Cc1ccc2[nH]c3c(=O)n(Cc4ccccn4)cnc3c2c1 |  | 31.6 µM (active)
19 | O=C(c1cc(C(=O)N2CCN(c3ccc(F)cc3)CC2)cc([N+](=O)[O-])c1)N1CCN(c2ccc(F)cc2)CC1 | -2.08% | 
20 | CCCCCCC1(C)NC(c2ccc3c(c2)OCO3)=CC(c2ccccc2O)N1 (centres undefined) | -6.14% | 
21 | O=C(NCc1ccc(F)cc1)c1ccc2nc(N3CCCCC3)sc2c1 |  | 35.5 µM (active)
22 | CC1(C)CC(=O)C2=C(C1)Nc1cc(C(=O)c3ccccc3)ccc1NC2c1ccccn1 (centres undefined) | -1.17% | 

Row | Structure (SMILES) | activity change, negative = active | Potency
23 | O=C(NCCOc1ccccc1)N1[C@H]2CC[C@@H]1C=C(c1ccc(F)cc1OCc1ccccc1)C2 | -2.32% | 
24 | COc1cccc(-c2cc(NC(C)=O)c3ncc(-c4cccc(C(C)=O)c4)n3c2)c1 | -4.01% | 
25 | COc1ccc(C(c2nnnn2C2CCCC2)N2CCN(C/C=C/c3ccccc3)CC2)cc1 (centres undefined) | -3.35% | 
26 | CNC(=O)/C(=C\C=C\c1ccccc1)NC(=O)c1ccc([N+](=O)[O-])cc1 | -4.83% | 
27 | Cc1cc(=O)oc2cc(NC(=O)C(C)Oc3ccccc3)ccc12 (centres undefined) |  | 28.2 µM (active)
28 | CCOC(=O)[C@H]1Nc2ccc(Cl)cc2[C@@H]2[C@H]1C1CC(c3ccccc31)N2C(=O)OCc1ccccc1 (some centres undefined) | -6.04% | 
29 | Oc1ccc(-c2[nH]ncc2-c2nc3ccccc3s2)c(O)c1 | -25.2% | 
30 | CN(Cc1ccccc1)C(=O)[C@@H]1CCCN1C(=O)[C@@H]1CCCN1C(=O)c1c(F)cccc1F | 1.37% | 
31 | CCc1nc2ccc(C(=O)Nc3cc(-c4ccccc4)ccc3OC)cn2c1N(CC)CC(=O)N(C)C | 4.3% | 
32 | Cc1ccc(S(=O)(=O)N2CCC(=O)N([C@H](COCc3ccccc3)C(C)C)CC2)cc1 | 1.87% | 
33 | CCN1C(=O)[C@H]2[C@@H](c3ccc(-c4ccc(OC)cc4)cc3)N[C@@](Cc3ccccc3)(C(=O)OC)[C@H]2C1=O | 1.06% | 
34 | Cc1ccc(Cn2cc(CN3CC(N4CCN(C)CC4)CS3(=O)=O)nn2)cc1 (centres undefined) | -0.127% | 
35 | CCCCc1ccc(S(=O)(=O)NC(=O)C2(C)CCN2C(=O)c2ccccc2)cc1 (centres undefined) | -2.77% | 
36 | CCCNC(=O)C1(C)CCN1C(=O)C1(c2ccccc2)CC1 (centres undefined) | 0.909% | 
37 | CC(=O)Oc1ccc(Cn2c(C)c(C(=O)NCc3ccc(C#N)cc3)sc2=O)cc1 | -2.06% | 
38 | COc1ccc(C(=O)NCC2CCCO2)cc1S(=O)(=O)NCc1ccc(Cl)cc1 (centres undefined) | -4.36% | 
39 | COC(=O)Cc1cc(=O)oc2c(C)c(O)ccc12 |  | 15.8 µM (active)
40 | COc1cc(/C=N/NC(=O)CNC(=O)c2ccncc2)ccc1OC(C)=O | -0.766% | 
41 | CCc1nc2c(OCCOc3ccccc3)cccn2c1N(C=O)Cc1ccc(OC)cc1 | -3.9% | 
42 | COc1ccc(-c2cc(C(=O)NCCCN3CCCC3=O)c3ccccc3n2)cc1OC | -6.41% | 
43 | CC(O)(c1cccc(F)c1)c1nc(-c2ccc3c(c2)OCO3)cs1 (centres undefined) | -7.59% | 
44 | CCOC(=O)NC(C(F)(F)F)(C(F)(F)F)P(=O)(c1ccccc1)c1ccccc1 | 0.601% | 

Row | Structure (SMILES) | activity change, negative = active | Potency
45 | Cc1ccc(-c2ccnc3nc(Sc4ncc(C(F)(F)F)cc4Cl)nn23)cc1 |  | 7.08 µM (active)
46 | O=C1COc2ccc(-c3csc(-c4ccc(Cl)cc4)n3)cc2N1 | 3.36% | 
47 | CCn1c(=O)c(C(=O)NCc2ccc3c(c2)OCO3)c(O)c2ccccc21 | -2.41% | 
48 | CN(C)C1=C2C=CC=CC2/C(=C2/C=Cc3ccccc32)C=C1 (centres undefined) | 2.14% | 
49 | Cc1ccc(OCC(=O)Nc2ccc(Cl)c(-c3nc4ccccc4[nH]3)c2)cc1C | 4.68% | 
50 | CCCCSc1[nH]c(=O)c(C(=O)OCC)cc1C#N |  | 31.6 µM (active)
51 | C[C@@H]1CN([C@@H](C)CO)C(=O)CCCn2nncc2CO[C@H]1CN(C)C(=O)Nc1ccc(C(F)(F)F)cc1 | -2.86% | 
52 | Oc1ccc(Br)cc1C1C=C(c2ccc3c(c2)OCO3)NC(c2ccc(Cl)cc2)N1 (centres undefined) | 0.41% | 
53 | OC(c1ccccc1)c1nc(-c2cnc3ccccc3c2)cs1 (centres undefined) | -21.1% | 
54 | Cc1nn(Cc2ccccc2)c(C)c1C(=O)NCCCN1CCCC1=O | 0.973% | 
55 | O=C(/C=C/c1cccs1)NCc1cccnc1 |  | 35.5 µM (active)
56 | CN(Cc1ccccc1)C(=O)c1cc2c(=O)n(C)c3ccccc3c2s1 | -25.1% | 
57 | CCCCCCN1CCN(C2CN(Cc3cn(Cc4ccc(F)cc4)nn3)S(=O)(=O)C2)CC1 (centres undefined) | -3.87% | 
58 | O=C(COC(=O)c1ccccc1OCCOc1ccccc1)Nc1cccc(Br)c1 | 0.0233% | 
59 | Cc1ccc(CN(C(=O)c2ccccc2[N+](=O)[O-])c2ccccn2)cc1 | 0.425% | 
60 | N#Cc1ccccc1-n1c(N)c(C(=O)N2CCCC2)sc1=S | -4.07% | 
61 | CCCOc1ccc(F)cc1-c1cc(C(=O)Nc2ccc(F)cc2)[nH]n1 | -0.0166% | 
62 | CN(Cc1ccccc1F)c1cc2c(c3c1ccn3C)C1CCC2O1 (centres undefined) | -8.78% | 
63 | CCOC(=O)C1=C(C)c2ccccc2OC1(C)C(=O)OCC (centres undefined) | 1.75% | 
64 | COCCNC(=O)CSc1nc(-c2ccccc2)[nH]c1-c1ccc(C)cc1 |  | 31.6 µM (active)
